HCV inh: HCV inhibition. AID 651820. Huh7.5.1 HCVcc-Cre infection, luciferase reporter, 44 h. 340,000 tested, 3.4% active. Potency, µM (top dose mostly 41.8 µM), for the others: at the highest dose activity change, negative = inhibition, usual class: inhibitors; active = well fitted inhibition curve with a large enough effect; inconclusive = small, poorly fitted or top-dose-only effect, or another doubt; inactive = no such curve, though single readings can be large or run the other way; also: potency is read from the fitted curve at half-maximal effect
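Luciferase read-out (15 sec integration) after a 15 min room-temperature substrate step quantifies HCVcc-Cre infection. Cells, 1,000 per well, had compound added 4 h post-plating, then virus at ~0.5 moi, and were cultured 44 h.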
LASV entry inh: inhibitors of Lassa virus binding or cell entry. Lassa virus pseudotype entry inhibition, cell reporter. Potency, µM (titrated, usually from 37.9 µM), without a hit: at the highest dose activity change, negative = inhibition, usual class: inhibitors. 300,000 tested, 1.2% active. AID 540256; calls by dose curve; tested in HEK293 cells; also: potency is read from the fitted curve at half-maximal effect; nearly all actives have a fitted effect of over 50% in size
VACV mCherry inh: inhibitors of vaccinia virus infection (mCherry reporter signal) | AID 720579 | 310,000 tested, 0.63% active | Potency, µM (top dose mostly 36.5 µM), for the others: at the top dose activity change, negative = inhibition, hits mostly inhibitors | Vaccinia virus mCherry reporter infection, fluorescence; calls by dose curve; tested in A549 cells; also: potency is read from the fitted curve at half-maximal effect; nearly all actives have a fitted effect of over 35% in size
HCMV inh: inhibitors of human cytomegalovirus | 410,000 tested, 4.5% active | HFF cells, HCMV-luciferase reporter, 72 h; active compounds read low | activity change, negative = inhibition, % at 57.5 µM | AID 1259415; in the data active = activity change below about -60%; inconclusive = no clear call, values can overlap the other calls; inactive = above about -39%
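HFF cells seeded 16 h at 37C, treated with compounds, infected with luciferase-reporter HCMV at MOI 1 PFU/cell; luciferase read at 72 h post infection, normalized to buffer-only and Salinomycin controls.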
VACV Venus inh: inhibitors of vaccinia virus (Venus reporter); Vaccinia virus Venus reporter expression, fluorescence; Potency, µM (doses to about 36.5 µM), for inactives: at the highest dose activity change, negative = inhibition, most hits filed as inhibitors; 330,000 tested, 0.46% active; calls by dose curve; tested in A549 cells; also: potency is read from the fitted curve at half-maximal effect; nearly all actives have a fitted effect of over 30% in size
Marburg entry inh: blocks Marburg virus binding to or entry into cells | Marburg virus pseudotyped entry inhibition, cell reporter | Potency, µM (highest dose often 37.8 µM), without a hit: at the top dose activity change, negative = inhibition, most hits filed as inhibitors | 300,000 tested, 1.8% active; calls by dose curve; tested in HEK293 cells; also: potency is read from the fitted curve at half-maximal effect
Numbers without * were called inactive; i = inactive; ? = inconclusive; · = not tested or not shown; ! = not confirmed by another sample; [ ] = another dose, or the depositor's remark. Most compounds without a hit are left out; they make up all but 7.8% or so of the library. % is scaled to controls: 0 for no effect and ±100 for the full control effect.

SMILES | HCV inh | LASV entry inh | VACV mCherry inh | HCMV inh | VACV Venus inh | Marburg entry inh
CC(C)(C)c1ccc(OCC(O)CN2CCc3ccccc3C2)cc1 (centres undefined) | ? | · | · | -63* | · | ·
Cc1cn(C)c(CC(=O)Nc2ccc(F)cc2Cl)c1C(=O)O | · | ? | -7% | -2 | -6% | ·
CC1Cc2ccccc2N1S(=O)(=O)c1cccc(C(=O)NCc2ccccn2)c1 (centres undefined) | ? | · | · | 0 | · | ·
CCOP(=O)(OCC)c1cccc(O)c1 | 20% | 23% | -21% | -65* | -2% | 16%[46.1 µM]
CCCCCCN1C[C@H](O)[C@@H](n2cc(-c3ccc(F)cc3)nn2)C[C@H]1c1ccccc1 | · | 16µM* | · | · | · | ·
NC(N)=N/N=C/c1ccc(Cl)c(Cl)c1 | 2% | ? | -23% | ? | -25% | ?
CCc1ccc(C(=O)NC2=NC(c3cc(OC)ccc3OC)CC(=O)N2)cc1 (centres undefined) | · | -13%[46.1 µM] | -20% | -9 | -16% | 21%[46.1 µM]
COc1cc(CN2CCC3(CC2)CC3C(=O)Nc2ccc3sc(C)nc3c2)ccc1F (centres undefined) | · | · | -1% | · | -1% | ·
COc1ccc(C)cc1NC(=O)c1cnc2ccc(C)cn2c1=O | · | · | -9% | 14 | -6% | -8%[46.1 µM]
O=[N+]([O-])c1ccc(Cl)cc1N1CCCC1 | 18% | 29%[46.1 µM] | i | 22 | -9% | 10%[46.1 µM]
C=Cc1ccc(Cn2c(=O)n(-c3cccc(C)c3)c(=O)c3c2c2cc(C)ccc2n3C)cc1 | · | -24%[46.1 µM] | -9% | -8 | -15% | ·
CCOc1cccc2cc(C(=O)N3CCc4ccccc43)c(=O)oc12 | -12% | 8% | · | 26 | · | 27%
COc1cccc(C(c2nnnn2Cc2ccco2)N2CCN(c3cccc(C)c3C)CC2)c1OC (centres undefined) | 11µM* | ? | ? | -4 | ? | ?
COc1ccc(C2c3[nH]c4ccc(OC)cc4c3CCN2C(=O)Nc2ccccc2)cc1 (centres undefined) | · | ? | ? | -89* | -21% | ·
CCOC(=O)Nc1ccc2c(c1)N(C(=O)CCN(C)C)c1ccccc1S2 | 13µM* | -4% | · | -25 | · | ?
Cc1ccc(C(=O)NN2C(=O)/C(=C/c3cn(C)c4ccccc34)SC2=S)cc1 | 4% | ? | -13% | -69* | 1% | 3%
Oc1c(N=NC(=S)Nc2ccccc2F)c2ccccc2n1Cc1ccc(Cl)cc1 | ? | ? | · | 72 | · | ?
Cc1ccc(Nc2nc(CSc3nnc(-c4cccnc4)n3-c3ccccc3C)cs2)cc1 | 32µM* | ? | ? | 4 | -21% | ?
CCOCCCN(Cc1ccco1)C(=O)c1cc2c(=O)[nH]c3ccc(C)cc3c2s1 | ? | · | ? | -63*! | -29% | ?
COCCNC(=S)N1CCc2cc(OC)c(OC)cc2C1COc1cc(C)cc(C)c1 (centres undefined) | ? | -1% | i | 21 | -28% | 7.9µM*
C[C@@H]1CC2=CCCC2[C@]2(O1)C(=O)N(Cc1ccc(F)cc1)c1cccc(Br)c12 (some centres undefined) | · | · | · | · | · | 8%[14.2 µM]
O=C(c1ccco1)N1CCN(Cc2cccc3ccccc23)CC1 | -4% | 10µM* | -14% | -16 | 10% | 5µM*
Cc1ccc2cc(CCNC(=O)CC(C)C)c(=O)[nH]c2c1 | -1% | · | i | -67* | -6% | ·
CCCOc1nc2c(c(=O)n(C)c(=O)n2C)n1Cc1cccc2ccccc12 | ? | -19% | i | -91* | -14% | ?
Cc1ccc(S(=O)(=O)c2nc(-c3ccco3)oc2SCc2ccc(F)cc2)cc1 | · | -29%[46.1 µM] | -23% | -23 | -18% | -1%[46.1 µM]
SMILES | HCV inh | LASV entry inh | VACV mCherry inh | HCMV inh | VACV Venus inh | Marburg entry inh
CNC(=S)N1CCc2cc(OC)c(OC)cc2C1COc1ccc(OC)cc1 (centres undefined) | 0% | ? | i | 272 | -1% | ?
COc1ccc(-c2csc(NC(=O)CSc3ccc(Br)cc3)n2)c(OC)c1 | -9% | 13µM* | -6% | 15 | -12% | ?
c1ccc(OCCN2CCN(C(c3ccccc3)c3ccccc3)CC2)cc1 | 11µM* | · | · | 9 | · | ·
O=C(/C=C/c1ccc(Cl)cc1)N1CCN(c2ccc([N+](=O)[O-])c(N3CCOCC3)c2)CC1 | 7.9µM* | 0% | i | -38 | -12% | -10%
CCOC(=O)CCN1C(=O)[C@H]2[C@H]3[C@H](O)[C@H](O)C/C(=N\OCc4ccccc4)[C@@H]3CC[C@H]2C1=O | · | · | · | · | · | -7%[14.2 µM]
Cc1nc2nc(SCC(=O)Nc3cccc(Cl)c3)nn2c(C)c1Cc1ccccc1 | · | -4%[46.1 µM] | -29% | ? | -26% | ·
Cc1c(C(=O)Nc2ccc(Cc3ccncc3)cc2)cccc1[N+](=O)[O-] | -14% | 1% | -11% | -79* | -21% | ?
CC(NC(=O)COC(=O)c1c[nH]c2ccccc12)c1ccccc1 (centres undefined) | 0% | 8.9µM* | -22% | 25 | -23% | 13%
Nc1ccccc1C(=O)OCC(=O)N1CCc2ccccc21 | -6% | 1% | -12% | 13 | -4% | ?
COc1ccc(-c2c(C)nn3c(N)c(-c4ccccc4)cnc23)cc1OC | 13µM* | · | · | 3 | · | ·
CCN1[C@H](C(=O)OC)[C@@H](CO)[C@@H]2Cn3c(ccc(Br)c3=O)[C@@H]21 | · | · | · | 20 | · | ·
CS(=O)(=O)N(CC(=O)N1CCN(Cc2ccc3c(c2)OCO3)CC1)Cc1ccc(Cl)cc1 | 13µM* | 9.2µM* | · | -84* | · | 0%
CCc1ccc(CNc2ccc(N3CCN(C(C)=O)CC3)cc2)cc1 | ? | ? | ? | -80* | ? | -24%
COc1ccc(C(=O)NNC(=S)NC(=O)c2cccnc2)cc1 | 3% | -25% | 1% | -89* | -8% | ?
CCCN1CCc2cc(O)cc3c2[C@H]1Cc1ccc(O)c(O)c1-3 | ? | -37% | -2% | -7 | -15% | 35µM*!
C[C@H]1CN([C@@H](C)CO)C(=O)Cc2cc(NC(=O)CCC(F)(F)F)ccc2O[C@H]1CN(C)S(=O)(=O)c1ccc(F)cc1 | -17% | · | -8% | -100* | ? | ·
O=C(Nc1ccc(S(=O)(=O)N2CCOCC2)cc1)c1ccc([N+](=O)[O-])o1 | -22% | -25% | ? | -99* | 18µM* | ?
CCCCc1nn2c(=O)cc(COC(=O)c3ccccc3NC(=O)C3CCCCC3)nc2s1 | · | -4%[46.1 µM] | -10% | 18 | -14% | ·
CN(C(=O)Cn1cc(S(=O)(=O)Cc2ccccc2Cl)c2ccccc21)c1ccccc1 | · | ? | -15% | 0 | -4% | ·
COc1cccc(OC)c1C(=O)NC(=S)Nc1cccc(NC(=O)c2ccco2)c1 | 15% | 13% | -14% | -61* | -1% | ?
CCNc1nc(Nc2ccc(C)c(Cl)c2)c2cnn(C)c2n1 | 14µM* | · | · | -20 | · | ·
Cc1oc(-c2ccc3c(c2)OCCO3)cc1C(=O)O | 14% | 1.1µM* | -2% | -63* | -11% | ?
CCOc1ccccc1NC(=O)CN1c2ccccc2S(=O)(=O)c2ccccc21 | · | -5%[46.1 µM] | -16% | 12 | -8% | ·
CCOc1ccccc1/C=N/Nc1nc(C)cc(=O)[nH]1 | -6% | · | · | · | · | ·

Screening results as filed in PubChem.
